The values that follow come from PubChem BioAssay AID651681 (Broad Institute, 2012).

The assay concerns the target Cyclin-dependent kinase 2 (Homo sapiens) + Cyclin-A2 (Homo sapiens) (UniProt P20248+P24941). The experiment in a line: blockade of human CDK2 kinase activity – biochemical, dry powder, set 3, selectivity assay for Dyrk1A inhibitor project, dose response (AID 651681). The settings on record: CDK2/cyclin A ADP-Glo luminescence, histone H1 peptide; series mostly up to 10 µM. On the technique in general: In ADP-Glo the light output rises with the ADP produced.

Molecules are shown by their SMILES. Activity calls are given as the source filed them.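 How the source made its calls: active means compound with fitted CDK2 half-maximal potency at or below twice its top tested dose; inconclusive means flat curve near 30 to 70% inhibition, or poor fit; inactive means the rest.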

Chain of Cyclin-dependent kinase 2 (Homo sapiens) + Cyclin-A2 (Homo sapiens) (P20248 whole entry, looked up, one chain of several): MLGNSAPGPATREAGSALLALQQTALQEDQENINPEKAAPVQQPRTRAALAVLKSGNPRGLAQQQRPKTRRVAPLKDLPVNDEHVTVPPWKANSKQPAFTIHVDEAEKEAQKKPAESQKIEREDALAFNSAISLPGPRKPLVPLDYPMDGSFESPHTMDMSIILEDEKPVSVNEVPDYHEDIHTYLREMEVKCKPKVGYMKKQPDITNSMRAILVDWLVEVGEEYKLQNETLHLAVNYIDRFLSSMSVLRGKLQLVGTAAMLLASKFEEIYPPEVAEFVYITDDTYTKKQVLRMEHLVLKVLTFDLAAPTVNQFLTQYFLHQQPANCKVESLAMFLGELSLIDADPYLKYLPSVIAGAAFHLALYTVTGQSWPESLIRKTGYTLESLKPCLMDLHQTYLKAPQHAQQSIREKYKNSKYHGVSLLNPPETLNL

For the molecule `COc1ccc(OC)c(C2=Nn3c(nnc3-c3ccccc3)SC2)c1`, the result was inactive.

`Cc1sc(NC(=O)CSCc2ccccc2)nc1-c1ccccc1`: the result was inactive.

As to `COc1ccc2c(Cl)c(C(=O)NCc3cccnc3)sc2c1`, the result was inactive.

In the case of `CN(CC(=O)Nc1nc2ccc(Cl)cc2s1)S(=O)(=O)c1ccc(C#N)cc1`, the outcome was inactive.
